The list is not random: actives were taken first. Their share in the collection is about 5.7%.
Cdc25B block: inhibitors of human Cdc25B phosphatase; P30305; recombinant Cdc25B, OMFP fluorescence Ex485/Em525; inhibition, %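 (compounds tested at 10 µM final in the well)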; 65,000 tested, 0.1% active; in the data active means inhibition above about 50%
Target sequence (P30305 whole entry, looked up): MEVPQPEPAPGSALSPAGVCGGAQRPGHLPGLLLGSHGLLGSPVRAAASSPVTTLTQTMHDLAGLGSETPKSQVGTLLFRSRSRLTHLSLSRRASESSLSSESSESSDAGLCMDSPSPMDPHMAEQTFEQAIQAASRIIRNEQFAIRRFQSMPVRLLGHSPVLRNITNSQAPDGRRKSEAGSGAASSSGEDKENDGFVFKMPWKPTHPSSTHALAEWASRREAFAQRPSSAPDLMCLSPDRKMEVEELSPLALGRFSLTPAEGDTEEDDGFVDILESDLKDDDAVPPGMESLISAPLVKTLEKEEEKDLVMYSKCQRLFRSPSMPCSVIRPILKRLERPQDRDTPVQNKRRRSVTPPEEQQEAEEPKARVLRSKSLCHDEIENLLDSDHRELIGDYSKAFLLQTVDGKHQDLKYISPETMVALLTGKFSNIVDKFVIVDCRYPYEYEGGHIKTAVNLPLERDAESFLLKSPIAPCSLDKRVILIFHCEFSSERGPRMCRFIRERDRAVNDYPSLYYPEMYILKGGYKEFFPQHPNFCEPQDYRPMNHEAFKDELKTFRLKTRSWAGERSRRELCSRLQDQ
Abs 340nm: compounds absorbing at 340 nm; compound absorbance at 340 nm, fold over control; fold change at 10 µM; 65,000 tested, under 10 active; AID 708;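 active means at 10 µM dose, initial 340 nm absorbance at least 2 fold that of control wells; inactive means change under 2 fold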;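 further: initial absorbance extrapolated from kinetic A340 decline of NADH oxidation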
Hsp90 block: displaces geldanamycin probe from tumor Hsp90. P07900. NCI-N417 lysate Hsp90, Cy3B-geldanamycin FP displacement. inhibition, % at 30 µM. 64,000 tested, 0.35% active;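 active means inhibition above 50%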;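 further: 0% = tracer plus lysate wells and 100% = tracer alone without lysate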
Autofluor 339: intrinsic fluorescence of library compounds, ex339/em460 – biochemical, MLSMR library, data from DPM-DC assay, artefact control, profiling panel | compound autofluorescence, ex339/em460 nm, NADH buffer; stronger effect = higher value; 1 = no-compound wells, NADH background | fluorescence fold increase at 10 µM | 65,000 tested, 5.5% active | AID 709;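 active means at 10 µM, mean starting fluorescence two-fold or more over control wells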;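 further: signal is the first read of a kinetic run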
NADH coupling: blocks coupling enzymes of NAD/NADH assays | coupled PK/LDH NADH assays, four targets | IC50, µM (titrated, usually from 10 µM), for the others: top-dose inhibition | 65,000 tested, 0.02% active;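 active means single-dose screening hits from any of four coupled enzyme assays that gave an IC50 when retested across doses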;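 further: the DPM-DC format reads NADH fluorescence rather than 340 nm absorbance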
MKP-1 inh: blocks human MKP-1 phosphatase activity | P28562 | recombinant MKP-1, OMFP hydrolysis fluorescence | inhibition, %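 (compounds tested at a single concentration somewhere between 10 and 100 µM)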 | 65,000 tested, 0.15% active;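 active means inhibition above about 50%, limit read from the data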;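 further: 0% = DMSO max control wells and 100% = wells with enzyme stopped by NaOH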
Numbers without * were called inactive.

Results for Cc1noc(C(=O)N2CC3(C)CC2CC(C)(C)C3)c1Cl (configuration not stated) ?
Cdc25B block: 2; Abs 340nm: 1.1; Hsp90 block: 1; Autofluor 339: 1.1; NADH coupling: 2%; MKP-1 inh: 1

How did COc1ccccc1C(=O)Nc1cccc(-c2cn3ccsc3n2)c1 do in these assays?
Cdc25B block: 1; Abs 340nm: 1.1; Hsp90 block: -8; Autofluor 339: 1.1; NADH coupling: 5%; MKP-1 inh: 10

What do the screens show for `O=c1nc(-c2ccccc2)cc(-c2ccccc2)[nH]1`?
Cdc25B block: -4; Abs 340nm: 1.1; Hsp90 block: 0; Autofluor 339: 2.2*; NADH coupling: 3%; MKP-1 inh: 8

How did CCOc1ccc(-c2nnc(N)o2)cc1 do in these assays?
Cdc25B block: 22; Abs 340nm: 1; Hsp90 block: 0; Autofluor 339: 1.1; NADH coupling: 4%; MKP-1 inh: 6

How did CCS(=O)(=O)NCc1ccc2[nH]c3c(c2c1)CCCC3 do in these assays?
Cdc25B block: 11; Abs 340nm: 1; Hsp90 block: 71*; Autofluor 339: 1.3; NADH coupling: 4%; MKP-1 inh: 10

Results for CCc1nnc2sc(-c3ccc(NC(=O)c4ccc5c(c4)OCCO5)cc3)nn12 ?
Cdc25B block: -2; Abs 340nm: 1.1; Hsp90 block: -11; Autofluor 339: 3.9*; NADH coupling: 4%; MKP-1 inh: 8

What do the screens show for `Cc1nc(N2CCN(C(=O)c3ccc(Cl)cc3)CC2)c(C#N)c2c1COC(C)(C)C2`?
Cdc25B block: 21; Abs 340nm: 1; Hsp90 block: -5; Autofluor 339: 2.3*; NADH coupling: 5%; MKP-1 inh: -25

What do the screens show for `CCCCCCn1cnc2c(c1=O)c1nc3ccccc3nc1n2Cc1cccs1`?
Cdc25B block: 5; Abs 340nm: 1.1; Hsp90 block: 1; Autofluor 339: 2.3*; NADH coupling: 6%; MKP-1 inh: -14

Results for Nc1nc(N)c2sc3nc4c(cc3c2n1)CCC4 ?
Cdc25B block: 3; Abs 340nm: 1.1; Hsp90 block: -8; Autofluor 339: 3.2*; NADH coupling: 13%; MKP-1 inh: 26

What do the screens show for `Cn1cccc1Cc1nnc(SCC(=O)Nc2ccc(F)cc2)n1CCc1ccccc1`?
Cdc25B block: -12; Abs 340nm: 1; Hsp90 block: -6; Autofluor 339: 1.2; NADH coupling: 4%; MKP-1 inh: 14

What do the screens show for `COc1ccc(CCNC(=O)c2cnn3cccnc23)cc1OC`?
Cdc25B block: -8; Abs 340nm: 1.1; Hsp90 block: -10; Autofluor 339: 1.2; NADH coupling: 5%; MKP-1 inh: 17

What do the screens show for `CS(=O)(=O)N(CC(=O)NCCC1=CCCCC1)c1ccc2c(c1)OCO2`?
Cdc25B block: -7; Abs 340nm: 1; Hsp90 block: -3; Autofluor 339: 1.1; NADH coupling: 6%; MKP-1 inh: -3

Results for COCCCNC(=O)c1c(N)n(/N=C/c2cccnc2)c2nc3ccccc3nc12 ?
Cdc25B block: -15; Abs 340nm: 1.1; Hsp90 block: -2; Autofluor 339: 2.3*; NADH coupling: 9%; MKP-1 inh: -16

What do the screens show for `COCCNC(=O)C1CCN(S(=O)(=O)c2ccccc2)CC1`?
Cdc25B block: -11; Abs 340nm: 1; Hsp90 block: -2; Autofluor 339: 1.1; NADH coupling: 5%; MKP-1 inh: 4

What do the screens show for `CCOC(=O)c1sc2nc(N3CCOCC3)c3c(c2c1N)CCCC3`?
Cdc25B block: -11; Abs 340nm: 1.1; Hsp90 block: -4; Autofluor 339: 3.7*; NADH coupling: 7%; MKP-1 inh: -23

Results for CCOc1ncccc1C(=O)Nc1ccc(-c2cn3ccsc3n2)cc1 ?
Cdc25B block: -7; Abs 340nm: 1.1; Hsp90 block: -1; Autofluor 339: 2.1*; NADH coupling: 11%; MKP-1 inh: 25

Results for Cc1ccc(CNC(=O)c2cc3c(=O)n4cccc(C)c4nc3n(CC3CCCO3)c2=N)cc1 (configuration not stated) ?
Cdc25B block: 4; Abs 340nm: 1; Hsp90 block: -3; Autofluor 339: 4*; NADH coupling: 5%; MKP-1 inh: -7

What do the screens show for `CCOC(=O)c1oc2cc(O)cc(C)c2c(=O)c1-c1cscn1`?
Cdc25B block: 9; Abs 340nm: 1.1; Hsp90 block: -2; Autofluor 339: 1.1; NADH coupling: 6%; MKP-1 inh: -19

Results for COCCn1nnnc1CN(Cc1cccnc1)Cc1cc2cc(OC)ccc2[nH]c1=O ?
Cdc25B block: -6; Abs 340nm: 0.99; Hsp90 block: -1; Autofluor 339: 2.2*; NADH coupling: 8%; MKP-1 inh: -20

Results for Cc1cc(OCc2nn[nH]n2)c2c(C)c(CC(=O)O)c(=O)oc2c1 ?
Cdc25B block: -9; Abs 340nm: 1.1; Hsp90 block: -5; Autofluor 339: 3.9*; NADH coupling: 3%; MKP-1 inh: -21

How did CCCCn1c(SCC(=O)NCc2ccco2)nc2ccc(N3CCOCC3)cc2c1=O do in these assays?
Cdc25B block: -3; Abs 340nm: 1.1; Hsp90 block: -3; Autofluor 339: 3.8*; NADH coupling: 12%; MKP-1 inh: 22

Results for CC(OC(=O)c1ccncc1)C(=O)Nc1cccc(Cl)c1 (configuration not stated) ?
Cdc25B block: 23; Abs 340nm: 1; Hsp90 block: -8; Autofluor 339: 1.1; NADH coupling: 1%; MKP-1 inh: 6

Results for O=S(=O)(NC1CCCCC1)c1ccc(Cl)s1 ?
Cdc25B block: 2; Abs 340nm: 1; Hsp90 block: -7; Autofluor 339: 1.1; NADH coupling: 5%; MKP-1 inh: -6

Results for O=c1[nH]cnc2c1cnn2Cc1ccccc1 ?
Cdc25B block: 6; Abs 340nm: 1; Hsp90 block: -6; Autofluor 339: 1.1; NADH coupling: 2%; MKP-1 inh: -19

How did CCOC(=O)c1[nH]c2cc3c(cc2c1NC(=O)CN1CCC(C)CC1)OCO3 do in these assays?
Cdc25B block: -22; Abs 340nm: 1.1; Hsp90 block: -3; Autofluor 339: 2.3*; NADH coupling: 5%; MKP-1 inh: -20

How did O=C(O)c1nc2ccccc2nc1C(=O)O do in these assays?
Cdc25B block: 6; Abs 340nm: 1; Hsp90 block: 1; Autofluor 339: 1.1; NADH coupling: 0%; MKP-1 inh: -3

Results for Cc1ccc(-c2cc(-c3ccc(F)cc3)nc(N)c2C#N)o1 ?
Cdc25B block: 2; Abs 340nm: 1.1; Hsp90 block: -1; Autofluor 339: 3.7*; NADH coupling: 9%; MKP-1 inh: -9

Compound activity from PubChem BioAssay.
